Assay results from paper PMC7862700, “An all-to-all approach to the identification of sequence-specific readers for epigenetic DNA modifications on cytosine”.

What follows are sequences tested against T1, GABPA (Homo sapiens, UniProt Q06546 1-454) (assay: DAPPL (digital affinity profiling via proximity ligation, sequencing); 10 mM Tris-HCl pH 7.5, 50 mM NaCl, 1 mM DTT, 4% glycerol, room temperature, 30 min; GST-TFs on glutathione beads, 16-mer random dsDNA library, 0.1% formaldehyde crosslink after washing; high values mean tight binding). Settings: protein: recombinant; tags: N-terminal GST; dsDNA, one strand shown.
T1 sequence: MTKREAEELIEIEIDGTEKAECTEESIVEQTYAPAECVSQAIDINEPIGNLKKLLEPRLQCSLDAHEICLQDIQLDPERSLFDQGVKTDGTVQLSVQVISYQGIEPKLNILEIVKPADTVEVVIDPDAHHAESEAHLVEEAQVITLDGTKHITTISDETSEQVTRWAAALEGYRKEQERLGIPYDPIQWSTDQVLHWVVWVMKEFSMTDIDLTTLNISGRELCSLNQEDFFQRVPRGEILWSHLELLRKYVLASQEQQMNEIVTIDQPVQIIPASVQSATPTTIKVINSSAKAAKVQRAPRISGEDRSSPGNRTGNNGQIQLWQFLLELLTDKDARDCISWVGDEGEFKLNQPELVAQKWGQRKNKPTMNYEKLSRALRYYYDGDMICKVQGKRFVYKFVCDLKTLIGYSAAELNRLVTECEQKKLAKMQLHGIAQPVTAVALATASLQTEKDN
How it was run: (§1)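 The binding signal reported is, for every hexamer, its read frequency for a factor over its read frequency for the tag-only sample. Reads came from pools of yeast-expressed, GST-fused human transcription factors on glutathione beads, barcoded with DNA and mixed with that sample, which were incubated with 200 nmole of a random double-stranded 16-mer DNA library in Tris/NaCl/DTT/glycerol buffer at room temperature for 30 min. After washing, the pools were crosslinked with 0.1% formaldehyde, proximity-ligated with BsaI/T4 ligase for 1 h at 37 °C, PCR-amplified and sequenced on an Illumina NextSeq500.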

| Sequence | binding signal |
| --- | --- |
| GACCTA | 1.17 fold enrichment (6-mer frequency, TF over GST control) |
| CCCAAC | 1.09 fold enrichment (6-mer frequency, TF over GST control) |
| TTAGAA | 1.01 fold enrichment (6-mer frequency, TF over GST control) |
| ACATTC | 1.31 fold enrichment (6-mer frequency, TF over GST control) |
| CTCAGT | 1.2 fold enrichment (6-mer frequency, TF over GST control) |
| CCCACT | 1.26 fold enrichment (6-mer frequency, TF over GST control) |
| CAATAG | 1.22 fold enrichment (6-mer frequency, TF over GST control) |
| TTGATC | 1.21 fold enrichment (6-mer frequency, TF over GST control) |
| CGCTGC | 1.25 fold enrichment (6-mer frequency, TF over GST control) |
| AAGGTA | 1.18 fold enrichment (6-mer frequency, TF over GST control) |
| CATTCA | 1.1 fold enrichment (6-mer frequency, TF over GST control) |
| TCTCCG | 1.57 fold enrichment (6-mer frequency, TF over GST control) |
| ACCTGA | 1.03 fold enrichment (6-mer frequency, TF over GST control) |
| CAAACC | 1.11 fold enrichment (6-mer frequency, TF over GST control) |
| TAAGCT | 1.17 fold enrichment (6-mer frequency, TF over GST control) |
| CTGGTC | 1.25 fold enrichment (6-mer frequency, TF over GST control) |
| TGCCCG | 1.24 fold enrichment (6-mer frequency, TF over GST control) |
| CCGACG | 1.27 fold enrichment (6-mer frequency, TF over GST control) |
| GCTTGG | 1.12 fold enrichment (6-mer frequency, TF over GST control) |
| TACCCA | 1.12 fold enrichment (6-mer frequency, TF over GST control) |

What follows are sequences tested against T2, ERG (Homo sapiens, UniProt P11308 1-479) in the same assay as above. Settings: protein: recombinant; tags: N-terminal GST; dsDNA, one strand shown.
T2 sequence: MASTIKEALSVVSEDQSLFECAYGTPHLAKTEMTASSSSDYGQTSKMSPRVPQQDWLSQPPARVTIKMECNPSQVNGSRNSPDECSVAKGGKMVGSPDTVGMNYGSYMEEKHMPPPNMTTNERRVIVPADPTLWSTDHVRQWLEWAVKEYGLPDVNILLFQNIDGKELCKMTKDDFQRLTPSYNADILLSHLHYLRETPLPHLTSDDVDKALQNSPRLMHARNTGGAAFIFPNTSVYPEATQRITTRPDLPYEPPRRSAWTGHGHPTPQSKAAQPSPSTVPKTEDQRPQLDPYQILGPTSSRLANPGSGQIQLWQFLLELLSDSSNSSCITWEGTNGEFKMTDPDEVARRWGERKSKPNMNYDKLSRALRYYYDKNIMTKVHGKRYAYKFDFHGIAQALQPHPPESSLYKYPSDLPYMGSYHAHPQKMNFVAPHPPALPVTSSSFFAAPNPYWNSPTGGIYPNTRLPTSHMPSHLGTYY
How it was run: as §1

| Sequence | binding signal |
| --- | --- |
| TTTTAG | 1.19 fold enrichment (6-mer frequency, TF over GST control) |
| TGTACC | 1.26 fold enrichment (6-mer frequency, TF over GST control) |
| CCCTAA | 1.17 fold enrichment (6-mer frequency, TF over GST control) |
| CACGCC | 1.29 fold enrichment (6-mer frequency, TF over GST control) |
| ATCCAA | 1.09 fold enrichment (6-mer frequency, TF over GST control) |
| CTGATC | 1.42 fold enrichment (6-mer frequency, TF over GST control) |
| TTCACC | 1.38 fold enrichment (6-mer frequency, TF over GST control) |
| CATCTG | 1.16 fold enrichment (6-mer frequency, TF over GST control) |
| TATCCC | 1.58 fold enrichment (6-mer frequency, TF over GST control) |
| CTCGCT | 1.63 fold enrichment (6-mer frequency, TF over GST control) |
| ATTTGT | 1.28 fold enrichment (6-mer frequency, TF over GST control) |
| TTTGTC | 1.19 fold enrichment (6-mer frequency, TF over GST control) |
| TGACAA | 1.28 fold enrichment (6-mer frequency, TF over GST control) |
| TATGCA | 1.26 fold enrichment (6-mer frequency, TF over GST control) |
| ACAAAC | 1.16 fold enrichment (6-mer frequency, TF over GST control) |
| TTAAGT | 1.17 fold enrichment (6-mer frequency, TF over GST control) |
| TGCGGA | 1.37 fold enrichment (6-mer frequency, TF over GST control) |
| GCTCTT | 1.39 fold enrichment (6-mer frequency, TF over GST control) |
| CGACGC | 1.05 fold enrichment (6-mer frequency, TF over GST control) |
| AACTTC | 2.73 fold enrichment (6-mer frequency, TF over GST control) |

| Sequence | binding signal |
| --- | --- |
| GACCTA | 1.11 fold enrichment (6-mer frequency, TF over GST control) |
| CCCAAC | 1.15 fold enrichment (6-mer frequency, TF over GST control) |
| TTAGAA | 1.05 fold enrichment (6-mer frequency, TF over GST control) |
| ACATTC | 1.23 fold enrichment (6-mer frequency, TF over GST control) |
| CTCAGT | 1.13 fold enrichment (6-mer frequency, TF over GST control) |
| CCCACT | 1.35 fold enrichment (6-mer frequency, TF over GST control) |
| CAATAG | 1.04 fold enrichment (6-mer frequency, TF over GST control) |
| TTGATC | 1.19 fold enrichment (6-mer frequency, TF over GST control) |
| CGCTGC | 1.22 fold enrichment (6-mer frequency, TF over GST control) |
| AAGGTA | 1.05 fold enrichment (6-mer frequency, TF over GST control) |
| CATTCA | 1.17 fold enrichment (6-mer frequency, TF over GST control) |
| TCTCCG | 1.42 fold enrichment (6-mer frequency, TF over GST control) |
| ACCTGA | 1.12 fold enrichment (6-mer frequency, TF over GST control) |
| CAAACC | 1.16 fold enrichment (6-mer frequency, TF over GST control) |
| TAAGCT | 1.18 fold enrichment (6-mer frequency, TF over GST control) |
| CTGGTC | 1.2 fold enrichment (6-mer frequency, TF over GST control) |
| TGCCCG | 1.19 fold enrichment (6-mer frequency, TF over GST control) |
| CCGACG | 1.2 fold enrichment (6-mer frequency, TF over GST control) |
| GCTTGG | 1.09 fold enrichment (6-mer frequency, TF over GST control) |
| TACCCA | 1.03 fold enrichment (6-mer frequency, TF over GST control) |

The sequences below were run against ELF1 (Homo sapiens, UniProt P32519 1-619) in the same assay as above. Settings: protein: recombinant; tags: N-terminal GST; dsDNA, one strand shown.
Sequence of ELF1 (P32519 whole entry): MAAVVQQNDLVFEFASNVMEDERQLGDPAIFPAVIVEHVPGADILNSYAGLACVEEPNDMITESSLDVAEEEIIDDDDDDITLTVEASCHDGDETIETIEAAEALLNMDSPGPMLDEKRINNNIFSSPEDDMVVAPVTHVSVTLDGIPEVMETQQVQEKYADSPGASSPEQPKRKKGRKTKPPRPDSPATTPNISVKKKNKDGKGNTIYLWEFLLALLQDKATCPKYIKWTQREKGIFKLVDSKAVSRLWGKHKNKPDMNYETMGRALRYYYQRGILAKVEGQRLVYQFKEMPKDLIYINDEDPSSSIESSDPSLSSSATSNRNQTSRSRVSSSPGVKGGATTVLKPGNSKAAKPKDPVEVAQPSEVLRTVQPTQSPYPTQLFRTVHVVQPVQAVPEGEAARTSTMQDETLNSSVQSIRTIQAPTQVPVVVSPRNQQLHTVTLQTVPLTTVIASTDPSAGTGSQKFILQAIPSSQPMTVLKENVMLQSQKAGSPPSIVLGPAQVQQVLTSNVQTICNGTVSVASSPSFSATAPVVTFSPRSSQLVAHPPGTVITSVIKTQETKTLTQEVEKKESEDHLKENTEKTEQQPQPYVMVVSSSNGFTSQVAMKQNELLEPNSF
How it was run: as §1

| Sequence | binding signal |
| --- | --- |
| TTTTAG | 1.21 fold enrichment (6-mer frequency, TF over GST control) |
| TGTACC | 1.34 fold enrichment (6-mer frequency, TF over GST control) |
| CCCTAA | 1.25 fold enrichment (6-mer frequency, TF over GST control) |
| CACGCC | 1.26 fold enrichment (6-mer frequency, TF over GST control) |
| ATCCAA | 1.2 fold enrichment (6-mer frequency, TF over GST control) |
| CTGATC | 1.4 fold enrichment (6-mer frequency, TF over GST control) |
| TTCACC | 1.39 fold enrichment (6-mer frequency, TF over GST control) |
| CATCTG | 1.33 fold enrichment (6-mer frequency, TF over GST control) |
| TATCCC | 1.57 fold enrichment (6-mer frequency, TF over GST control) |
| CTCGCT | 1.75 fold enrichment (6-mer frequency, TF over GST control) |
| ATTTGT | 1.31 fold enrichment (6-mer frequency, TF over GST control) |
| TTTGTC | 1.26 fold enrichment (6-mer frequency, TF over GST control) |
| TGACAA | 1.38 fold enrichment (6-mer frequency, TF over GST control) |
| TATGCA | 1.18 fold enrichment (6-mer frequency, TF over GST control) |
| ACAAAC | 1.12 fold enrichment (6-mer frequency, TF over GST control) |
| TTAAGT | 1.19 fold enrichment (6-mer frequency, TF over GST control) |
| TGCGGA | 1.32 fold enrichment (6-mer frequency, TF over GST control) |
| GCTCTT | 1.66 fold enrichment (6-mer frequency, TF over GST control) |
| CGACGC | 1.16 fold enrichment (6-mer frequency, TF over GST control) |
| AACTTC | 2.47 fold enrichment (6-mer frequency, TF over GST control) |

| Sequence | binding signal |
| --- | --- |
| GACCTA | 1.21 fold enrichment (6-mer frequency, TF over GST control) |
| CCCAAC | 1.13 fold enrichment (6-mer frequency, TF over GST control) |
| TTAGAA | 1.14 fold enrichment (6-mer frequency, TF over GST control) |
| ACATTC | 1.37 fold enrichment (6-mer frequency, TF over GST control) |
| CTCAGT | 1.22 fold enrichment (6-mer frequency, TF over GST control) |
| CCCACT | 1.38 fold enrichment (6-mer frequency, TF over GST control) |
| CAATAG | 1.07 fold enrichment (6-mer frequency, TF over GST control) |
| TTGATC | 1.21 fold enrichment (6-mer frequency, TF over GST control) |
| CGCTGC | 1.14 fold enrichment (6-mer frequency, TF over GST control) |
| AAGGTA | 1.13 fold enrichment (6-mer frequency, TF over GST control) |
| CATTCA | 1.13 fold enrichment (6-mer frequency, TF over GST control) |
| TCTCCG | 1.6 fold enrichment (6-mer frequency, TF over GST control) |
| ACCTGA | 1.14 fold enrichment (6-mer frequency, TF over GST control) |
| CAAACC | 1.13 fold enrichment (6-mer frequency, TF over GST control) |
| TAAGCT | 1.15 fold enrichment (6-mer frequency, TF over GST control) |
| CTGGTC | 1.15 fold enrichment (6-mer frequency, TF over GST control) |
| TGCCCG | 1.2 fold enrichment (6-mer frequency, TF over GST control) |
| CCGACG | 1.28 fold enrichment (6-mer frequency, TF over GST control) |
| GCTTGG | 1.08 fold enrichment (6-mer frequency, TF over GST control) |
| TACCCA | 1.07 fold enrichment (6-mer frequency, TF over GST control) |
